Measured values taken from PubChem BioAssay (NCI).
Compounds without any hit were thinned out: in the full panel of roughly 83,000, 20% have a hit.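 Cells were grown in 96-well plates and exposed to the test compound at a single concentration for 48 hours; results are reported as percent growth, with values below 10 considered active.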 A number with no mark means an inactive call. The source made the active and inactive calls.

What was measured:
Assay in all cases: NCI-60 one-dose screen, 48 h (100 = growth as untreated, 0 = no growth, -100 = all killed)
Settings in all cases: 10 µM unless noted
T-47D breast = tested on: T-47D breast
MDA-MB-435 melanoma = tested on: MDA-MB-435 melanoma
SW-620 colon = tested on: SW-620 colon
MCF7 breast = tested on: MCF7 breast
HCT-116 colon = tested on: HCT-116 colon
HCC-2998 colon = tested on: HCC-2998 colon
KM12 colon = tested on: KM12 colon
BT-549 breast = tested on: BT-549 breast

SMILES | growth (T-47D breast) [%] | growth (MDA-MB-435 melanoma) | growth (SW-620 colon) [%] | growth (MCF7 breast) | growth (HCT-116 colon) | growth (HCC-2998 colon) | growth (KM12 colon) | growth (BT-549 breast) [%]
O=C1Nc2ccccc2/C1=C\c1ccccc1O | 71.9 | 82.4% | 95.8 | 65.5% | 86.3% | 94.5% | 82.3% | –
Cc1cc(NC(=O)c2ccccc2)c(Cl)cc1N | 98 | 97.4% | 106 | 84.9% | 103% | 102% | 106% | –
O=c1[nH]c(=O)c2cc(Cl)cc(Cl)c2[nH]1 | 111 | 113% | 105 | – | 98.3% | – | 106% | 91.4
N#CCCN1C(=O)CCC1C(=O)O (stereo not drawn) | 121 | 110% | 96.6 | – | 97.6% | – | 103% | 107
CCOC(=O)C(C#N)=C1CCN(C)CC1 | 106 | 109% | 97.2 | – | 103% | – | 97.7% | 103
CCOC(=O)c1c[nH][nH]c1=O | 103 | 104% | 104 | – | 102% | 98.5% | 111% | 106
Nc1ccccc1SC1CC(=O)N(c2ccc(Cl)c(Cl)c2)C1=O (stereo not drawn) | 74.8 | 101% | 98.8 | – | 87.4% | – | 100% | 124
O=C1C=CC(=O)C2=C1CCCC2 | 85.3 | 102% | – | 70.6% | 91.8% | 123% | 92.3% | 91.6
COc1c(CNC(=O)CCl)cc2[nH]c(C)cc2c1CNC(=O)CCl | 59.2 | 50.4% | 55.1 | – | 41.7% | – | 59.2% | 58.9
Nc1cc2c(cc1Cl)C(=O)c1ccccc1C2=O | 35.7 | 90.1% | – | 65.9% | 1.71% (active) | 69% | 28.8% | 37.9
CNc1ccccc1C(N)=O | 98.1 | 105% | – | 92.7% | 96.8% | 106% | 101% | 101
NCC(O)C(O)C(O)C(O)CO (stereo not drawn) | 84.1 | 100% | 97.2 | – | 86.4% | 99.1% | 98.5% | 91.3
CN=S(=O)(OCCCCCOS(=O)(=NC)c1ccc(C)cc1)c1ccc(C)cc1 (stereo not drawn) | 88.5 | 91.9% | 84.9 | 87.6% | 75.2% | 91.5% | 98.2% | –
COc1ccc(/C=C\C(=O)/C=C/c2ccc(OC)cc2)cc1 | 80.1 | -30.4% (active) | – | 11% | -96.6% (active) | -16% (active) | 4.59% (active) | 48.5
CCOc1ccccc1NC(=O)CCl | 75.3 | 83.9% | 98.4 | 46.6% | 75.8% | 110% | 97.1% | –
COc1ccc(Br)c(C=O)c1 | 69.9 | 49.8% | – | 31.5% | 22.5% | 86% | 93.7% | 76.6
CC(=O)OCC1CCC(COC(C)=O)CC1 (stereo not drawn) | 93 | 103% | 109 | – | 103% | 91.5% | 99.2% | 112
O=C(CC(CC(=O)c1ccccc1)c1ccccn1)c1ccccc1 | 97.2 | – | 101 | 107% | 94% | 97% | 102% | 101
COC1=C(OC)C(=O)C(SC/C=C(\C)CCCC(C)CCCC(C)CCCC(C)C)=CC1=O (stereo not drawn) | 12.5 | 18.5% | 18.7 | 4.9% (active) | 9.93% (active) | -4.48% (active) | 11.6% | –
CN(C)c1ccc(/C=C/C(=O)c2ccc(NC(N)=O)cc2)cc1 | 82 | 93.8% | – | 58.4% | 75.4% | 105% | 98.5% | 91.7
CC(=O)c1ccc(C)cc1 | 120 | 112% | 106 | 100% | 105% | 105% | 106% | –
Cn1c(=O)[nH]c2ccccc2c1=O | 95.2 | 101% | – | 90.2% | 103% | 112% | 102% | 91.3
COc1cccc2c1Cc1ccccc1-2 | 101 | 103% | – | 100% | 101% | 98.5% | 104% | 106
O=C1C=C[C@H](O)[C@@]2(CO)O[C@@H]12 | 94.2 | 77% | 13.9 | 42.9% | 19.9% | 104% | 98.4% | –
